Consider 9 sequences from paper PMC7862700, “An all-to-all approach to the identification of sequence-specific readers for epigenetic DNA modifications on cytosine”.

Common to all, as to assay: DAPPL (digital affinity profiling via proximity ligation, sequencing); 10 mM Tris-HCl pH 7.5, 50 mM NaCl, 1 mM DTT, 4% glycerol, room temperature, 30 min; GST-TFs on glutathione beads, 16-mer random dsDNA library, 0.1% formaldehyde crosslink after washing; high values mean tight binding
Holding throughout (details): protein: recombinant; tags: N-terminal GST; dsDNA, one strand shown

For assay [1], the target named is T1, ERF (Homo sapiens, UniProt P50548 1-548).
T1 sequence: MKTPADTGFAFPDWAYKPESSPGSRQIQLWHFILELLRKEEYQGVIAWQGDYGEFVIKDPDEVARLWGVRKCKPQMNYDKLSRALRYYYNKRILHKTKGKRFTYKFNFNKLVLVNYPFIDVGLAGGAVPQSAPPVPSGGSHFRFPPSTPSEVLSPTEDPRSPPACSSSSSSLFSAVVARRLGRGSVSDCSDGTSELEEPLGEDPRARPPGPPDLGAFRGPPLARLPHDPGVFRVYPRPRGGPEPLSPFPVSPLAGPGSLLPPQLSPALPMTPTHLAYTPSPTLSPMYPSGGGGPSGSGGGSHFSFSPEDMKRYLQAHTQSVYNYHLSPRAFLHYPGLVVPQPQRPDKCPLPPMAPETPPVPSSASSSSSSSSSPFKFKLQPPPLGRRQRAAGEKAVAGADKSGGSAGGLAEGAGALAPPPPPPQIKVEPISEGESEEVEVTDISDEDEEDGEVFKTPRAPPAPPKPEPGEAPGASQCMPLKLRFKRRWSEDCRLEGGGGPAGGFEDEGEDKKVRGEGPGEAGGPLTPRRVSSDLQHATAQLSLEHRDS
The method, boiled down: (§1)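 Sequencing on an Illumina NextSeq500 followed washing, crosslinking with 0.1% formaldehyde, proximity ligation (BsaI/T4 ligase, 1 h, 37 °C) and PCR amplification of pools that had been incubated for 30 min at room temperature with 200 nmole of a random double-stranded 16-mer DNA library in Tris/NaCl/DTT/glycerol buffer. Each pool held DNA-barcoded human transcription factors, expressed in yeast as GST fusions and captured on glutathione beads, plus a tag-only sample. Binding signal is a hexamer's read frequency for a factor divided by its frequency in the tag-only sample.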

For assay [2], the target named is T2, ETV3L (Homo sapiens, UniProt Q6ZN32 1-361).
T2 sequence: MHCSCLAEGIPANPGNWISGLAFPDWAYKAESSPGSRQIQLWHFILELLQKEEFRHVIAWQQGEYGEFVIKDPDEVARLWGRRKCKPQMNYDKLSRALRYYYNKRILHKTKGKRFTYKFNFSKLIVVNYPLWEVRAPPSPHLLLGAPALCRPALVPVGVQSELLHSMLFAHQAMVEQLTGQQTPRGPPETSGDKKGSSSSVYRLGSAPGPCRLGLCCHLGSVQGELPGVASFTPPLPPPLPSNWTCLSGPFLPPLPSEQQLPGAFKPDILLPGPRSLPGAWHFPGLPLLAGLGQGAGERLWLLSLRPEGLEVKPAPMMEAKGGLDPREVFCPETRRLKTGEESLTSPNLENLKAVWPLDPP
The essentials:
as §1

The target of assay [3] is T3, ETS2 (Homo sapiens, UniProt P15036 1-469).
T3 sequence: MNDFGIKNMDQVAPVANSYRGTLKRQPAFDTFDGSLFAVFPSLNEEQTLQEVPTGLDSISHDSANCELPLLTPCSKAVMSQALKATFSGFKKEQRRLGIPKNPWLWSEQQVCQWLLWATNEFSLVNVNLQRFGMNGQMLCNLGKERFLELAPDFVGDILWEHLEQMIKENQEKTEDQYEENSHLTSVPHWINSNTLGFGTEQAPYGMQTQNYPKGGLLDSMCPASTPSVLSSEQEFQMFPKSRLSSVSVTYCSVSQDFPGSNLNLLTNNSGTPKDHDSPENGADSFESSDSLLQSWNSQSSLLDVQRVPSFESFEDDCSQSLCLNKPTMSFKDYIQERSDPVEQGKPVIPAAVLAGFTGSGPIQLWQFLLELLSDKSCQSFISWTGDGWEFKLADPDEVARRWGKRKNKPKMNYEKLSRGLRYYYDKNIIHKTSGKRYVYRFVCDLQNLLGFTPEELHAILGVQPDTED
The method, boiled down: as §1

The target of assay [4] is T4, SPDEF (Homo sapiens, UniProt O95238 1-335).
T4 sequence: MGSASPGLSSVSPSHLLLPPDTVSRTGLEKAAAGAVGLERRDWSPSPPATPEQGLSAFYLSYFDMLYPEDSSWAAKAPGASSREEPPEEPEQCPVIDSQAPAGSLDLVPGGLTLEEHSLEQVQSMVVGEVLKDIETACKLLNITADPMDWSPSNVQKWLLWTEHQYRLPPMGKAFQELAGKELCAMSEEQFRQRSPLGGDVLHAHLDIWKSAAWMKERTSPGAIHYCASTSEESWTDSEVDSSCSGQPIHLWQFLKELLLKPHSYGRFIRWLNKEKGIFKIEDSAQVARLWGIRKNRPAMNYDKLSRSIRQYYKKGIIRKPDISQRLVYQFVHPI
The method, boiled down:
as §1

The target in assay [5] is T5, ETV7 (Homo sapiens, UniProt Q9Y603 1-341).
T5 sequence: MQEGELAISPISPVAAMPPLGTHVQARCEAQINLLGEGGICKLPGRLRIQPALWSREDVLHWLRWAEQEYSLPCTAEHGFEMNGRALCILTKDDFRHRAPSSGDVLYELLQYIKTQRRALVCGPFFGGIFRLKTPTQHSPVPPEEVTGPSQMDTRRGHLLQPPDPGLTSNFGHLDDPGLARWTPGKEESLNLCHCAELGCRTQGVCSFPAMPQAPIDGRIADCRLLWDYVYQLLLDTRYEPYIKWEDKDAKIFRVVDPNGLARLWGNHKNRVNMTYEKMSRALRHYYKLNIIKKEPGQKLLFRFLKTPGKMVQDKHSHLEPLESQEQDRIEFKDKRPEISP
The method, boiled down: as §1

Assay [6] has as its target T6, ELF5 (Homo sapiens, UniProt Q9UKW6-2 1-255).
T6 sequence: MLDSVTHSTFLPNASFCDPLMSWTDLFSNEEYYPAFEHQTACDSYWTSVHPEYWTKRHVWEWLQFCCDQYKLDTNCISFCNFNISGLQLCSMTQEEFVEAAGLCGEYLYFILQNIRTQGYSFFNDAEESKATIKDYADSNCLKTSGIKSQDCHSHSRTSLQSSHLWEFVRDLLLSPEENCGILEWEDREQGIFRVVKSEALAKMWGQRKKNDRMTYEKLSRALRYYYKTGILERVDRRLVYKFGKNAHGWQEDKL
The method, boiled down: as §1

In assay [7] the target is T7, ETV3 (Homo sapiens, UniProt P41162-2 1-143).
T7 sequence: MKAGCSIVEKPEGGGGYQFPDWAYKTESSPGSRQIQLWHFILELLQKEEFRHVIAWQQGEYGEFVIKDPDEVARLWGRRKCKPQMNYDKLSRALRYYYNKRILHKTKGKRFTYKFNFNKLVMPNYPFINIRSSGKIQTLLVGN
The method, boiled down:
as §1

Assay [8] addresses ETV6 (Homo sapiens, UniProt P41212 1-452). The method, boiled down: as §1

Sequence of ETV6 (P41212 whole entry): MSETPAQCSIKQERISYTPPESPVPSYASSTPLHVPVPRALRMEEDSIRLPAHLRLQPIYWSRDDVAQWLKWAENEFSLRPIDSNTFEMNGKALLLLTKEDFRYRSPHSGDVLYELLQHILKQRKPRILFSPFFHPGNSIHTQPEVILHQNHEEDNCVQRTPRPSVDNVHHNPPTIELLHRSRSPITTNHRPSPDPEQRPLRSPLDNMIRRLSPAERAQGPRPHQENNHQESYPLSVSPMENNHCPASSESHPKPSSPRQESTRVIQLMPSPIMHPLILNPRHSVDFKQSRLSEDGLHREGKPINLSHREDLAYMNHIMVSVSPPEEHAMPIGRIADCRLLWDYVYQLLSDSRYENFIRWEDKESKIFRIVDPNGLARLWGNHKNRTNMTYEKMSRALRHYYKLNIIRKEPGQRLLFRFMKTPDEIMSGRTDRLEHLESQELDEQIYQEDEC

Take CTCAGC: the binding signal in assay [1] was 1.1 fold enrichment (6-mer frequency, TF over GST control); in assay [2], 1.36 fold enrichment (6-mer frequency, TF over GST control); in assay [3], 1.22 fold enrichment (6-mer frequency, TF over GST control); in assay [4], 1.15 fold enrichment (6-mer frequency, TF over GST control); in assay [5], 1.21 fold enrichment (6-mer frequency, TF over GST control); in assay [6], 1.08 fold enrichment (6-mer frequency, TF over GST control). Moreover, the binding signal in assay [7] is 1.32 fold enrichment (6-mer frequency, TF over GST control); in assay [8], 1.2 fold enrichment (6-mer frequency, TF over GST control).

TCTATG: the binding signal in assay [1] is 1.07 fold enrichment (6-mer frequency, TF over GST control); in assay [2] it was 1.08 fold enrichment (6-mer frequency, TF over GST control); in assay [3] it was 1.08 fold enrichment (6-mer frequency, TF over GST control); in assay [4], 1.05 fold enrichment (6-mer frequency, TF over GST control); in assay [5], 1.25 fold enrichment (6-mer frequency, TF over GST control); in assay [6], 1.07 fold enrichment (6-mer frequency, TF over GST control). In addition, the binding signal in assay [7] is 1.18 fold enrichment (6-mer frequency, TF over GST control).

For GCAACT, the binding signal is 1.07 fold enrichment (6-mer frequency, TF over GST control) in assay [1]; 1.17 fold enrichment (6-mer frequency, TF over GST control) in assay [2]; 1.16 fold enrichment (6-mer frequency, TF over GST control) in assay [3]; 1.11 fold enrichment (6-mer frequency, TF over GST control) in assay [4]; 1.2 fold enrichment (6-mer frequency, TF over GST control) in assay [5]; 1.18 fold enrichment (6-mer frequency, TF over GST control) in assay [6]. The binding signal was 1.16 fold enrichment (6-mer frequency, TF over GST control) in assay [7] and 1.24 fold enrichment (6-mer frequency, TF over GST control) in assay [8].

With TACATT, the binding signal in assay [1] was 1.34 fold enrichment (6-mer frequency, TF over GST control); in assay [2], 1.18 fold enrichment (6-mer frequency, TF over GST control); in assay [3] it was 1.19 fold enrichment (6-mer frequency, TF over GST control); in assay [4], 1.18 fold enrichment (6-mer frequency, TF over GST control); in assay [5] it was 1.25 fold enrichment (6-mer frequency, TF over GST control); in assay [6], 1.22 fold enrichment (6-mer frequency, TF over GST control). In addition, the binding signal is 1.2 fold enrichment (6-mer frequency, TF over GST control) in assay [7] and 1.29 fold enrichment (6-mer frequency, TF over GST control) in assay [8].

As to TTCCTC, the binding signal in assay [1] was 2.13 fold enrichment (6-mer frequency, TF over GST control); in assay [2] it was 2.21 fold enrichment (6-mer frequency, TF over GST control); in assay [3], 2.22 fold enrichment (6-mer frequency, TF over GST control); in assay [4], 1.96 fold enrichment (6-mer frequency, TF over GST control); in assay [5] it was 1.96 fold enrichment (6-mer frequency, TF over GST control); in assay [6] it was 3.84 fold enrichment (6-mer frequency, TF over GST control). Also, the binding signal is 2.38 fold enrichment (6-mer frequency, TF over GST control) in assay [7] and 2.48 fold enrichment (6-mer frequency, TF over GST control) in assay [8].

Consider GGCACT, for which the binding signal in assay [1] was 1.26 fold enrichment (6-mer frequency, TF over GST control); in assay [2], 1.27 fold enrichment (6-mer frequency, TF over GST control); in assay [3] it was 1.24 fold enrichment (6-mer frequency, TF over GST control); in assay [4], 1.24 fold enrichment (6-mer frequency, TF over GST control); in assay [5], 1.26 fold enrichment (6-mer frequency, TF over GST control); in assay [6], 1.11 fold enrichment (6-mer frequency, TF over GST control). In addition, the binding signal in assay [7] was 1.29 fold enrichment (6-mer frequency, TF over GST control); in assay [8], 1.31 fold enrichment (6-mer frequency, TF over GST control).

For the sequence CACTTG, the binding signal in assay [1] was 1.41 fold enrichment (6-mer frequency, TF over GST control); in assay [2] it was 1.22 fold enrichment (6-mer frequency, TF over GST control); in assay [3] it was 1.32 fold enrichment (6-mer frequency, TF over GST control); in assay [4] it was 1.35 fold enrichment (6-mer frequency, TF over GST control); in assay [5] it was 1.37 fold enrichment (6-mer frequency, TF over GST control); in assay [6], 1.33 fold enrichment (6-mer frequency, TF over GST control). The binding signal was 1.39 fold enrichment (6-mer frequency, TF over GST control) in assay [7] and 1.31 fold enrichment (6-mer frequency, TF over GST control) in assay [8].

Turning to CGTCTT, the binding signal in assay [1] was 1.24 fold enrichment (6-mer frequency, TF over GST control); in assay [2], 1.4 fold enrichment (6-mer frequency, TF over GST control); in assay [3], 1.4 fold enrichment (6-mer frequency, TF over GST control); in assay [4], 1.48 fold enrichment (6-mer frequency, TF over GST control); in assay [5], 1.41 fold enrichment (6-mer frequency, TF over GST control); in assay [6] it was 1.5 fold enrichment (6-mer frequency, TF over GST control). The binding signal is 1.44 fold enrichment (6-mer frequency, TF over GST control) in assay [7] and 1.5 fold enrichment (6-mer frequency, TF over GST control) in assay [8].

Take TTTTGA: the binding signal in assay [1] was 1.15 fold enrichment (6-mer frequency, TF over GST control); in assay [2], 1.07 fold enrichment (6-mer frequency, TF over GST control); in assay [3] it was 1.07 fold enrichment (6-mer frequency, TF over GST control); in assay [4], 1.05 fold enrichment (6-mer frequency, TF over GST control); in assay [5], 1.02 fold enrichment (6-mer frequency, TF over GST control); in assay [6], 1 fold enrichment (6-mer frequency, TF over GST control). Moreover, the binding signal in assay [7] is 1.03 fold enrichment (6-mer frequency, TF over GST control); in assay [8], 1.04 fold enrichment (6-mer frequency, TF over GST control).
